Measured values taken from the supplement of paper PMC10849652.
Of roughly 7,900 targets only a part is listed; those with a hit were picked by preference. About 0.6% of all pairs of compound and target were hits. Unmarked numbers belong to inactive results.

Experiments:
Experiment in all cases: log2 fold change, soluble protein after heating vs DMSO (PISA); higher = thermal stabilisation; K562 cells, 10 uM, 30 min; active = over 0.2 and 3.5 SD of the protein, either way, in both replicates (recomputed)
[1] = compound: CC1=C(C=C(C=C1)NC(=O)C2=CC(=CC=C2)C(C)(C)C#N)NC3=CC4=C(C=C3)N=CN(C4=O)C
How it was run: (§1)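 Thermal stability values are relative to control samples and come from duplicates. They are expressed as log2 fold changes. For measurement, K562 cells (2×10^6 cells/mL) received 10 μM compound for 30 min, and aliquots were heated for 3 min over 48°C-58°C, pooled, and extracted at 4°C in PBS with 0.5% NP-40. Soluble protein, the supernatant after 21,000xg for 90 min, was quantified by TMTpro 16plex LC-MS/MS with equalised channel sums.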

[2] = compound: CC1=C(C=C(C=C1)NC(=O)C2=CC(=CC=C2)N(C)C)NC(=O)C3=CC=C(C=C3)O
How it was run: as §1

[3] = compound: CC1=NC(=CC=C1)C2=C(N=C(N2)C(C)(C)C)C3=CC4=NC=CN=C4C=C3
How it was run: as §1

Nexturastat A = compound: CCCCN(Cc1ccc(C(=O)NO)cc1)C(=O)Nc1ccccc1 [Nexturastat A]
How it was run: as §1

[4] = compound: CCCc1cc(C)[nH]c(=O)c1CNC(=O)c1cc(-c2ccnc(N3CCN(C)CC3)c2)cc2c1cnn2C(C)C
How it was run: as §1

givinostat = compound: CCN(CC)Cc1ccc2cc(COC(=O)Nc3ccc(C(=O)NO)cc3)ccc2c1 [givinostat]
How it was run: as §1

barasertib = compound: CCN(CCCOc1ccc2c(Nc3cc(CC(=O)Nc4cccc(F)c4)[nH]n3)ncnc2c1)CCOP(=O)(O)O [barasertib]
How it was run: as §1

[5] = compound: CC1=CC=C(C=C1)SC2=C3C=C(SC3=CN=C2)C(=O)N
How it was run: as §1

vemurafenib = compound: CCCS(=O)(=O)Nc1ccc(F)c(C(=O)c2c[nH]c3ncc(-c4ccc(Cl)cc4)cc23)c1F [vemurafenib]
How it was run: as §1

[6] = compound: CCCS(=O)(=O)Nc1ccc(F)c(C(=O)c2c[nH]c3ncc(Cl)cc23)c1F
How it was run: as §1

Target: ABCA4 (UniProt P78363)
Sequence of UniProt P78363 (P78363 whole entry, looked up): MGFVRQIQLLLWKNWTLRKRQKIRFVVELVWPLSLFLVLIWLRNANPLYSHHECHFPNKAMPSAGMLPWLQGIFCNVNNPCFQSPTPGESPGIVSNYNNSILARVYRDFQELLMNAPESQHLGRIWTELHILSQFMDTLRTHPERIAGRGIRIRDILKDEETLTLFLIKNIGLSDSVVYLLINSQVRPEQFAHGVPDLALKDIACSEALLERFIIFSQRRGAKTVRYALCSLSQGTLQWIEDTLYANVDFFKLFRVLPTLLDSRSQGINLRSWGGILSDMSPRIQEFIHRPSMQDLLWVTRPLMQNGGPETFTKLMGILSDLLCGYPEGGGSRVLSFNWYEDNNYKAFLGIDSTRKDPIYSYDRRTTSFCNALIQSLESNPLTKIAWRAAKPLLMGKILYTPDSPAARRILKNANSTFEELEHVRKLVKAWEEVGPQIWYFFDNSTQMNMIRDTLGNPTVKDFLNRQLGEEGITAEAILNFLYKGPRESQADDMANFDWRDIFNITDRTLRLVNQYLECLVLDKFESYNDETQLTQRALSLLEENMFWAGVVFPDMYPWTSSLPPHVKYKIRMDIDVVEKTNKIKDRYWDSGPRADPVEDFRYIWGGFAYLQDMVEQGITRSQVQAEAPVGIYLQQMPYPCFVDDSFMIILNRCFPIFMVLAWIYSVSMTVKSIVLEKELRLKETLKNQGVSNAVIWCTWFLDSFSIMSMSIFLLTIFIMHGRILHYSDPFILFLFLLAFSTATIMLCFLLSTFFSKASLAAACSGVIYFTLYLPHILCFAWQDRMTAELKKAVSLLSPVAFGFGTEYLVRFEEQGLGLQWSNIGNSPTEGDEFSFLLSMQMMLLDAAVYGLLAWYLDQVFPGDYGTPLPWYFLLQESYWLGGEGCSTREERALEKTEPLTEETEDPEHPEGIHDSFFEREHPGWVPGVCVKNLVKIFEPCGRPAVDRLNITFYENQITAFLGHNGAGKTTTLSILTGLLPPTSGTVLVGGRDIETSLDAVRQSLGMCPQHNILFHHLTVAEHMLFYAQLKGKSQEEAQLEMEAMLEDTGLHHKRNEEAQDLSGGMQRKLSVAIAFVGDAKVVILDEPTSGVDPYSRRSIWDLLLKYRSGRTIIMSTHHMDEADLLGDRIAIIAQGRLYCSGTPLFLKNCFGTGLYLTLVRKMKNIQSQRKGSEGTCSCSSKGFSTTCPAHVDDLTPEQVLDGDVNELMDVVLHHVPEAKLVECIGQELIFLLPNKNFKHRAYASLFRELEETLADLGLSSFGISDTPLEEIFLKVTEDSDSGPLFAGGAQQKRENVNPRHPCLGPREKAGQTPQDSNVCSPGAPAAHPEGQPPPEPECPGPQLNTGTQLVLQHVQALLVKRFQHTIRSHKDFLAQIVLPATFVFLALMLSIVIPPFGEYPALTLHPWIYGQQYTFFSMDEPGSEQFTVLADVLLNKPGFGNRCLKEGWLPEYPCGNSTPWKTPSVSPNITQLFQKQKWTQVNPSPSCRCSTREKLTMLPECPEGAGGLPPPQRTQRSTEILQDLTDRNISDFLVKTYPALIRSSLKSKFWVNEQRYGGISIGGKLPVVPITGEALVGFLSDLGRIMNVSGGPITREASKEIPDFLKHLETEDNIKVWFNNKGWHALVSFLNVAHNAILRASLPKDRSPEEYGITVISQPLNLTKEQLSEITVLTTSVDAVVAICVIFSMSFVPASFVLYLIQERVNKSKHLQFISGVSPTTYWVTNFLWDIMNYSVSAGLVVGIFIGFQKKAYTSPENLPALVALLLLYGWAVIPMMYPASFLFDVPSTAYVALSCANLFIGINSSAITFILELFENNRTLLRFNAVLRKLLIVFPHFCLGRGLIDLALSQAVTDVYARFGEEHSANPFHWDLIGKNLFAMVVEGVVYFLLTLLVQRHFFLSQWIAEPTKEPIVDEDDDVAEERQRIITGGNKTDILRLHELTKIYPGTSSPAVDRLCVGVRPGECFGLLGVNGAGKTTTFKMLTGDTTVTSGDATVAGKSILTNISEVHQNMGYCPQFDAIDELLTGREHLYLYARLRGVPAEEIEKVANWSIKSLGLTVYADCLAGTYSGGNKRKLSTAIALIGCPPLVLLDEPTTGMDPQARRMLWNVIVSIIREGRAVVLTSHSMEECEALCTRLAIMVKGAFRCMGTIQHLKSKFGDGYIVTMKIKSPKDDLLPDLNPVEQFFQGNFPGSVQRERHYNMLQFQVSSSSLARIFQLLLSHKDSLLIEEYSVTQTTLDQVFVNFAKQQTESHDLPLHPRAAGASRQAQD
- log2 fold change [1]: -0.145
- log2 fold change [2]: -0.068
- log2 fold change [3]: -0.168
- log2 fold change (Nexturastat A): 0.576 (active)
- log2 fold change [4]: 0.033
- log2 fold change (givinostat): 0.23
- log2 fold change (barasertib): 0.015

Target: AUH (UniProt Q13825)
Sequence of UniProt Q13825 (Q13825 whole entry, looked up): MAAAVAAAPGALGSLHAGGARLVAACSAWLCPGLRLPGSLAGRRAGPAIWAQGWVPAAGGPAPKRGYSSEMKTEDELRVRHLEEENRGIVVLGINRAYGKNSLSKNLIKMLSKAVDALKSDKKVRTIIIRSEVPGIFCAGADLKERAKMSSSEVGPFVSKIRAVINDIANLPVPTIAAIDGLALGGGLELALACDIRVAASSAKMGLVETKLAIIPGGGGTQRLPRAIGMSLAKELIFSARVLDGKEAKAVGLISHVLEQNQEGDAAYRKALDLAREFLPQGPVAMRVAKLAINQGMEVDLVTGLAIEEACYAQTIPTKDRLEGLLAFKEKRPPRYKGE
- log2 fold change [2]: -0.007
- log2 fold change [5]: -0.107
- log2 fold change [3]: 0.082
- log2 fold change (vemurafenib): 0.091
- log2 fold change [6]: 0.008
- log2 fold change [4]: -0.185
- log2 fold change (givinostat): 0.279
- log2 fold change (barasertib): 0.096

Target: ALG14 (UniProt Q96F25)
- log2 fold change [2]: -0.13
- log2 fold change [5]: 0.045
- log2 fold change [3]: 0.068
- log2 fold change (Nexturastat A): -0.479
- log2 fold change (vemurafenib): -0.053
- log2 fold change [6]: 0.052
- log2 fold change [4]: -0.131
- log2 fold change (givinostat): 0.03
- log2 fold change (barasertib): 0.03

Target: AZI2 (UniProt Q9H6S1)
- log2 fold change [1]: -0.091
- log2 fold change [2]: 0.045
- log2 fold change (vemurafenib): 0.047
- log2 fold change (givinostat): 0.028
- log2 fold change (barasertib): -0.023

Target: ARL4A (UniProt P40617)
- log2 fold change [4]: 0.078
- log2 fold change (barasertib): 0.057

Target: AP4S1 (UniProt Q9Y587)
Sequence of UniProt Q9Y587 (Q9Y587 whole entry, looked up): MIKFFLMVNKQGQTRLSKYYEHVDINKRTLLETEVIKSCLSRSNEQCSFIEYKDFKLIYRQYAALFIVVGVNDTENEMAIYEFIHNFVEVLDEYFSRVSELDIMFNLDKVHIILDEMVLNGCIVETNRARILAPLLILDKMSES
- log2 fold change [1]: 0.033
- log2 fold change [5]: -0.017
- log2 fold change [3]: -0.007
- log2 fold change (Nexturastat A): -0.097
- log2 fold change (vemurafenib): 0.107
- log2 fold change [6]: 0.02
- log2 fold change [4]: 0.102
- log2 fold change (givinostat): 0
- log2 fold change (barasertib): -0.008

Target: ATP6V0A1 (UniProt Q93050)
- log2 fold change (barasertib): -0.095

Target: ACOX3 (UniProt O15254)
- log2 fold change [1]: 0.111
- log2 fold change [5]: -0.192
- log2 fold change [3]: -0.011
- log2 fold change (Nexturastat A): 0.039
- log2 fold change (vemurafenib): 0.057
- log2 fold change [6]: -0.009
- log2 fold change [4]: 0.184
- log2 fold change (givinostat): -0.01
- log2 fold change (barasertib): -0.035

Target: ATF1 (UniProt P18846)
- log2 fold change [1]: -0.066
- log2 fold change [5]: -0.113
- log2 fold change (Nexturastat A): -0.026
- log2 fold change (vemurafenib): 0.035
- log2 fold change [6]: -0.016
- log2 fold change [4]: 0.002
- log2 fold change (givinostat): 0.003
- log2 fold change (barasertib): 0.079

Target: ATXN3 isoform 1 (UniProt P54252)
- log2 fold change [2]: -0.08
- log2 fold change [5]: 0.012
- log2 fold change [3]: -0.043
- log2 fold change (vemurafenib): 0.005
- log2 fold change [6]: 0.04
- log2 fold change [4]: -0.016
- log2 fold change (givinostat): 0.02
- log2 fold change (barasertib): 0.179

Target: ATRN (UniProt O75882)
Sequence of UniProt O75882 (O75882 whole entry, looked up): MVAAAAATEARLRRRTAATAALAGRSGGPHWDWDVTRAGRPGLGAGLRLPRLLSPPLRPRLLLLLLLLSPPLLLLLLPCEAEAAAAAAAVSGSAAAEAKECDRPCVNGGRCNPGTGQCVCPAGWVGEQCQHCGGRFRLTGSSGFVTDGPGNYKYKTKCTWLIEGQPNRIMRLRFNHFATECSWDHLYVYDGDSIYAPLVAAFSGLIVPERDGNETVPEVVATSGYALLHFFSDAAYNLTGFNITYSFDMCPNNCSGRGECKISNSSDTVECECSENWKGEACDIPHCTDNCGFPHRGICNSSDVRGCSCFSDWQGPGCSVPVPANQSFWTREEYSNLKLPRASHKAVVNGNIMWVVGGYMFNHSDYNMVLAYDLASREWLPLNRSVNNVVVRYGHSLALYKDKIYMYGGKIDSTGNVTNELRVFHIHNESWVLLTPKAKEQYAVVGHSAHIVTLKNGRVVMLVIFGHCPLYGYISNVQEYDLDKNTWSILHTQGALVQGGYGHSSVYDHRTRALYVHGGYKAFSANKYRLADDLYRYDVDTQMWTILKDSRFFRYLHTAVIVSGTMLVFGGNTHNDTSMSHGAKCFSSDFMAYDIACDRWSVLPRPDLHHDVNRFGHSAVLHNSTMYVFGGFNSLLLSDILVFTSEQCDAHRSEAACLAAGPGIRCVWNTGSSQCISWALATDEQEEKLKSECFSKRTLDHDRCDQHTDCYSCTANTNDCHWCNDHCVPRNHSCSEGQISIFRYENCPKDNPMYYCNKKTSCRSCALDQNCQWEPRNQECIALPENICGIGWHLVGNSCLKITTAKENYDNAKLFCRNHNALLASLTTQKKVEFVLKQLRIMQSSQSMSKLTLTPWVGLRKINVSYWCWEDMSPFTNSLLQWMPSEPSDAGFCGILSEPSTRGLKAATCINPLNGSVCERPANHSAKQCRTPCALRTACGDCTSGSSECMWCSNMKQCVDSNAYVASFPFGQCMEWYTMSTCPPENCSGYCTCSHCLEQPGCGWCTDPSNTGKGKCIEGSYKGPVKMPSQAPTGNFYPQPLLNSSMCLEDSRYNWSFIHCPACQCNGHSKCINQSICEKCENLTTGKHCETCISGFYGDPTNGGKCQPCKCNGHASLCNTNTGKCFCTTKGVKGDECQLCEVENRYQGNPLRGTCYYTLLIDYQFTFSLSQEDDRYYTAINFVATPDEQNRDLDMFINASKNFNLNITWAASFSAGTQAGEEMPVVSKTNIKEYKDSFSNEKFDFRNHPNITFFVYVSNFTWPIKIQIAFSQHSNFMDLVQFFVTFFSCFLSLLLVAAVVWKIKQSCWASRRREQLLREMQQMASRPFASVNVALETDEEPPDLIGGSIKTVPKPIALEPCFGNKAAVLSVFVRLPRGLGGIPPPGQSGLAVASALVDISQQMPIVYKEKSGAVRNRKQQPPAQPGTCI
- log2 fold change [1]: 0.037
- log2 fold change [5]: -0.034
- log2 fold change [3]: -0.061
- log2 fold change (Nexturastat A): -0.135
- log2 fold change (vemurafenib): -0.026
- log2 fold change [6]: 0.054
- log2 fold change [4]: -0.003
- log2 fold change (givinostat): 0.026
- log2 fold change (barasertib): -0.09

Target: AUNIP isoform 2 (UniProt Q9H7T9)
- log2 fold change [1]: 0.113
- log2 fold change [5]: 0.101
- log2 fold change (vemurafenib): 0.081
- log2 fold change [6]: 0.073
- log2 fold change (givinostat): 0.083

Target: BSCL2 isoform 4 (UniProt Q96G97)
- log2 fold change [5]: -0.073
- log2 fold change (Nexturastat A): -0.174
- log2 fold change (vemurafenib): 0.179
- log2 fold change [6]: -0.043
- log2 fold change [4]: -0.124
- log2 fold change (givinostat): 0.052
- log2 fold change (barasertib): 0.199

Target: ADAMTS5 (UniProt Q9UNA0)
Sequence of UniProt Q9UNA0 (Q9UNA0 whole entry, looked up): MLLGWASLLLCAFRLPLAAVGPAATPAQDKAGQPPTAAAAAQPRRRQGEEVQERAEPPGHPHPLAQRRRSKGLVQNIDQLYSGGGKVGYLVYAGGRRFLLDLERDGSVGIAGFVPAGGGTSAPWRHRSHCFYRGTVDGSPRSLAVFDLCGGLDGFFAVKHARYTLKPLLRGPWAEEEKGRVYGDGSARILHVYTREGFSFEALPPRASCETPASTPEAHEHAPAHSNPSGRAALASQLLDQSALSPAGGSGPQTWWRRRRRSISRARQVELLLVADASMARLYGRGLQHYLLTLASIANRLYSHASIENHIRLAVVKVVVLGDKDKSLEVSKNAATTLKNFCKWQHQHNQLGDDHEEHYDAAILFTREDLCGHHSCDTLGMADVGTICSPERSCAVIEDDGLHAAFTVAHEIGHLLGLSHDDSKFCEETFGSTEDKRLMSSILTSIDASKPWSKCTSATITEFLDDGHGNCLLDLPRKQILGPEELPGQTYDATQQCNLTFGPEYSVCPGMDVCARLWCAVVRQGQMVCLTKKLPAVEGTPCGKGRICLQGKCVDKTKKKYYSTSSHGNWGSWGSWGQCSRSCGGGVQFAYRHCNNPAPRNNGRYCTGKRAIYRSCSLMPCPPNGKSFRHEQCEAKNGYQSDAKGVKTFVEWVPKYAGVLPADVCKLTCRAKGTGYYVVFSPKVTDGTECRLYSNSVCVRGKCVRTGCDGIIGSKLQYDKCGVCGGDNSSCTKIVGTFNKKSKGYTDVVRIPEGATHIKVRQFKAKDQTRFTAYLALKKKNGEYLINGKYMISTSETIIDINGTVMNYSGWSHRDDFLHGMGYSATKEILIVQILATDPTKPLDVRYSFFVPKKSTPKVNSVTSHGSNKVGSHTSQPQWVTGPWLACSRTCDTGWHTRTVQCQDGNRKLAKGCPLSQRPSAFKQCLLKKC
- log2 fold change [1]: -0.171
- log2 fold change [2]: -0.022
- log2 fold change [3]: -0.164
- log2 fold change (vemurafenib): -0.095
- log2 fold change [4]: -0.572
- log2 fold change (givinostat): 0.222
- log2 fold change (barasertib): 0.02

Target: BAP18 isoform 3 (UniProt Q8IXM2)
- log2 fold change [4]: 0.005
- log2 fold change (givinostat): 0.025
